Sampled rows, rich in hits. Any-hit rate of the full collection: about 19%.
SARS PLpro yeast = blocks SARS-CoV papain-like protease in a yeast assay | S. cerevisiae expressing SARS-CoV PLpro, growth rescue | 330,000 tested, 0.19% active | AID 485353 | Potency, µM (titrated, usually from 32.9 µM), inactives show at the highest dose activity, positive = growth rescue, usual class: activators; calls by dose curve; further: potency means the concentration at half of the fitted maximal effect; 0% is about no effect; nearly all actives have a fitted effect of over 55% in size
Shiga inhibitor = Shiga toxin inhibition | 290,000 tested, 9.2% active | inhibition, % at 38.7 µM | Vero cells, Shiga toxin protein synthesis inhibition reporter; in the data active means inhibition mostly above about 28%, no sharp cut-off; inactive means mostly below about 43%; further: 0% is about no effect
Pf growth 48h = inhibits P. falciparum growth in the first generation, 48 h | P. falciparum luciferase growth in erythrocytes, 48 h | Potency, µM (highest dose often 28.7 µM), without a hit: at the highest dose activity change, negative = inhibition, most hits filed as inhibitors | 310,000 tested, 5.9% active | AID 504832; further: potency means the concentration at half of the fitted maximal effect; on the % scale 0 is the no-effect control and ±100 the full control effect
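Erythrocytes infected with P. falciparum carrying an integrated firefly luciferase reporter (2% hematocrit, 0.1% parasitemia final) were exposed to compounds in RPMI 1640 with 0.5% Albumax at 37 C, 5% CO2. Growth inhibition was scored as reduced luminescence.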
AMA1-RON2 inh = disrupts binding of P. falciparum AMA1 to RON2 | Potency, µM (highest dose often 58.2 µM), without a hit: at the highest dose activity change, negative = inhibition, hits mostly inhibitors | 360,000 tested, 0.2% active | AlphaScreen AMA1-biotinylated RON2 peptide binding;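 further: potency means the concentration at half of the fitted maximal effect; 0% = vehicle wells and -100% = peptide control; nearly all actives have a fitted effect of over 45% in size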
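AMA1 (3D7) with his tag at 25 nM final met compounds first, then biotinylated RON2 peptide at 25 nM; detection used donor plus acceptor beads, 10 µg/mL apiece, read by AlphaScreen after 30 min at room temperature.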
Pf growth 96h = inhibits malaria parasite growth, 96 h | 320,000 tested, 6.9% active | P. falciparum luciferase reporter growth, 96 h | AID 504834 | Potency, µM (doses to about 28.7 µM), without a hit: at the highest dose activity change, negative = inhibition, hits mostly inhibitors; further: potency means the concentration at half of the fitted maximal effect; on the % scale 0 is the no-effect control and ±100 the full control effect
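Two-generation exposure (96 h) targets delayed-death phenotype. Reporter parasites carrying integrated firefly luciferase, in red cells at 2% hematocrit and 0.05% parasitemia final, kept at 37 C, 5% CO2; luminescence loss indicates inhibition.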
CHX counter = counter-screen hit for Shiga toxin inhibitors, cycloheximide; cell reporter, cycloheximide protein synthesis inhibition counterscreen; 300,000 tested, 12% active; max response, %; in the data active means max response mostly above about 13%, no sharp cut-off; inactive means mostly below about 14%; further: read at 38.3 µM for the half of the compounds with a filed dose; 0% is about no effect
An asterisk follows results filed as active; i = inactive; u = inconclusive; x = no result given; + = active, no number; [ ] = remark or other dose. Unless noted, the call rests on the fitted dose curve; in most records, active means well fitted curve in the direction sought with a large enough effect; inconclusive means small, poorly fitted or top-dose-only effect, or another doubt; inactive means no such curve, though single readings can be large; an effect the other way counts as inactive or inconclusive.

SMILES	SARS PLpro yeast	Shiga inhibitor	Pf growth 48h	AMA1-RON2 inh	Pf growth 96h	CHX counter
COc1ccc(Cn2c(O)c(C=Nc3ccc(OC)cc3)c3ccccc3c2=O)cc1	16.6%	-5.7	-7.0%	-9.0%	-3.6%	-2.8
Cc1ccc2nc(N3CCN(C)CC3)c(C#N)cc2c1	-3.9%	53.0	-16.4%	-2.1%	-9.7%	33.0*
O=C(N/N=C/c1ccc2c(c1)OCO2)c1cc(-c2ccccc2Cl)nc2ccccc12	9.6%	23.1	u	1.9%	10.4µM*	15.7
Cn1cc(C2=C(c3cn(CCCSC(=N)N)c4ccccc34)C(=O)NC2=O)c2ccccc21	x	-19.2	x	x	x	-7.8
Nc1cc(N)nc(SCCOc2ccccc2F)n1	-27.6%	121.2*	75.5%	-7.7%	9.1%	70.5*
Cc1ccc(CCNC(=O)C(C)n2nc(C)c3c(C)n(-c4ccccc4)nc3c2=O)cc1 (stereo not drawn)	-7.7%	6.0	-13.8%	-11.3%	u	-8.6
COc1ccc(-c2sc(Nc3ccccc3)n[n+]2-c2ccc(F)cc2)cc1Br	13.3%	-6.1	u	-8.5%	7.38µM*	0.6
Cc1ccccc1-c1nnc(NC(=O)c2cc3ccccc3oc2=O)s1	5.7%	-14.7	2.2%	x	-19.5%	-3.0
O=S(=O)(N1CCCCC1)N1CCN(c2ccc(F)cc2)CC1	-7.9%	-7.0	2.1%	-5.3%	54.5%	1.4
CCC(=O)NC(c1cccs1)c1ccc2cccnc2c1O (stereo not drawn)	-6.9%	-2.0	2.33µM*	-79.4%	u	-0.8
Cc1cc(C(=O)CSc2nc(N)cc(=O)[nH]2)c(C)n1-c1ccc(OC(F)F)cc1	2.7%	-13.1	-9.5%	8.2%	-16.5%	-0.2
Cc1cccc(NC(=O)C(=O)N/N=C/c2ccncc2)c1	-1.5%	8.7	17.5%	16.1%	8.9%	1.0
COc1cc(C2CC(=O)Oc3c(C(CCN4CCCC(C)C4)c4ccc(N(C)C)cc4)c(OC)cc(OC)c32)cc(OC)c1OC (stereo not drawn)	-3.8%	11.5	13.1µM*	-26.6%	u	-6.0
COc1ccc(-c2cc(C(=O)N3CCN(C(c4ccccc4)c4ccccc4)CC3)no2)cc1OC	-6.6%	25.1	7.38µM*	-7.0%	-7.0%	2.2
O=C(Cc1n[nH]c(=O)c2ccccc12)OCC(=O)c1ccc(OC(F)F)cc1OC(F)F	-5.9%	x	0.1%	2.3%	0.0%	x
COc1cccc(/C=N/NC(=O)c2nc(-c3ccccc3)cc(-c3ccccc3)n2)c1	6.3%	7.0	10.4µM*	-1.8%	7.0%	0.4
Cc1nc2c(N)nn(C)c2nc1C	x	x	x	9.2%	x	x
CCOc1cc(CNCCO)cc(Br)c1OCc1ccc(Cl)cc1	-7.3%	-7.1	u	-11.3%	11.7µM*	-2.0
CC(C)CCNC(=O)c1ccc2c(c1)ncn2C1CCCC1	0.7%	124.5*	55.8%	-4.4%	u	34.3*
Cc1nc(CN2CCN(Cc3nc(C(c4ccccc4)c4ccccc4)no3)CC2)cs1	-1.5%	-2.9	u	-9.8%	u	-1.6
COc1cc(-c2nnc(-c3ccccc3)o2)cc(OC)c1OC	-21.5%	10.8	u	20.6%	u	5.8
COc1ccc2c(c1)C(c1ccc(Cl)cc1)NC(=O)C2 (stereo not drawn)	1.6%	x	u	1.1%	u	x
CCCN(C(=O)c1ccco1)c1nnc(-c2ccccc2C)s1	-4.3%	131.7*	0.0%	94.0%	-8.1%	93.6*
CCN(CC)C(=O)C(=O)Nc1ccc(F)c(Cl)c1	-0.6%	87.9*	53.9%	-14.3%	-16.4%	28.2*
C=CCn1c(Sc2ccccc2)nc2c1c(=O)[nH]c(=O)n2C	7.4%	-5.0	11.7µM*	0.9%	7.8%	-1.1
SMILES	SARS PLpro yeast	Shiga inhibitor	Pf growth 48h	AMA1-RON2 inh	Pf growth 96h	CHX counter
O=S1(=O)CCN2C(=N1)Sc1c2ccc2c1CCCC2	-12.2%	69.5*	x	0.0%	x	24.8*
Cc1ccc2nc(/C(C#N)=C/c3ccccc3C(=O)O)[nH]c2c1	2.4%	55.4	2.08µM*	98.6%	u	18.5*
CN1C(=O)C(=Cc2ccccc2OCc2ccc(Cl)cc2)C(=O)N(C)C1=O	-5.1%	-0.2	29.1%	3.5%	1.04µM*	9.9
O=C(Nc1ccccc1Br)c1ccccc1-c1ccccc1	14.8%	-14.0	2.1%	-0.6%	7.38µM*	-3.8
COc1ccc(CCNC(=O)c2cc3c(=O)n4ccccc4nc3n(CC3CCCO3)c2=N)cc1 (stereo not drawn)	x	x	x	-1.8%	x	x
O=C(NC(=S)Nc1cc(S(=O)(=O)N2CCOCC2)ccc1O)c1ccco1	-0.6%	-13.5	-10.6%	48.7%	-49.0%[5.75 µM]	9.3
C=CCn1c(SCc2cc(C(C)=O)ccc2OCC)nc2ccccc2c1=O	-6.7%	-11.3	u	0.0%	5.86µM*	-0.5
Cc1ccc(CSc2nnc(-c3ccncc3)n2CC2CCCO2)cc1 (stereo not drawn)	-14.1%	2.3	-8.7%	0.3%	9.3%	-1.9
COC(=O)C1=C(CS(=O)(=O)c2cc(OC)ccc2OC)NC(=O)NC1c1ccc(O)c(OC)c1 (stereo not drawn)	6.0%	0.4	15.6%	-5.2%	10.4µM*	-5.3
COc1ccc(NC(=O)c2noc3c2CCCCC3)cc1	-4.0%	82.6*	i	-14.7%	7.8%	41.9*
Cn1c(C(=O)NC2CCCCC2)cc2sccc21	4.5%	50.5	69.9%	-0.2%	x	28.7*
Cc1ccc(-n2nc3cc(C)c(NC(=S)NC(=O)/C=C/c4ccco4)cc3n2)cc1	10.7%	+	117.2%	-9.1%[2.32 µM]	-18.3%	70.4*
COc1ccc(NS(=O)(=O)c2ccc(N3CCOCC3)c(NC(=O)c3ccc(OC)cc3)c2)cc1	17.0%	-3.0	0.0%	-8.9%	11.7µM*	-6.2
COc1ccc(Cc2nnc(SC(C)C(=O)Nc3ccc(F)cc3Cl)o2)cc1 (stereo not drawn)	2.4%	x	0.8%	7.8%	u	x
COc1ccc(CCNC(=O)c2cc3c(=O)n4ccccc4nc3n(Cc3ccco3)c2=N)cc1OC	-3.8%	18.3	-5.7%	-3.9%	-102.1%	14.7*
COc1cccc(C(=O)N2CCN(C3CCN(Cc4ccccc4)CC3)CC2)c1OC	-0.8%	-5.3	-7.2%	-2.1%	-12.5%	3.8
O=C1C[C@@H](c2ccc(O[C@@H]3O[C@H](CO)[C@@H](O)[C@H](O)[C@H]3O)cc2)Oc2cc(O)ccc21	0.9%	+	2.9%	0.6%	-13.4%	20.4*
CCOc1ccc(S(=O)(=O)NCc2ccc(OC)cc2)c2cccnc12	-4.5%	-10.6	9.0%	-9.9%	-6.1%	-1.3
O=C1C(F)=CC(COC(c2ccccc2)(c2ccccc2)c2ccccc2)OC1n1cc(F)c(=O)[nH]c1=O (stereo not drawn)	x	x	x	24.6%	x	x
CCN(C[C@H]1N[C@@](Cc2ccccc2)(C(=O)OC)[C@H]2C(=O)N(C)C(=O)[C@@H]12)S(=O)(=O)c1ccc(OC)cc1	-4.1%	x	x	-0.7%	x	x
O=[N+]([O-])c1cccc(CSc2nnc(Cc3ccccc3)n2-c2ccc(F)cc2)c1	0.4%	-15.0	u	-0.6%	u	-4.4
COc1ccc(NC(=O)c2ccc(-c3ccc(-c4noc(C)n4)cc3C)cc2)cc1OCCN(C)C	x	-10.8	x	x	x	-4.5
OC(c1nc2ccccc2[nH]1)C(O)c1nc2ccccc2[nH]1 (stereo not drawn)	5.0%	x	-9.1%	60.0%	u	21.1*
Cn1cc(Cl)c(C(=O)OCC(=O)Nc2ccccc2)n1	3.8%	-5.4	x	-19.8%	0.7%	-2.1
COc1cccc(-c2nn(Cc3ccccc3)cc2CO)c1	8.7%	89.6*	39.7%	-5.2%	71.1%	45.3*
CC(=O)Nc1ccc(NC(=O)C(C)Sc2nc3ccccc3c(=O)n2CC2CCCO2)cc1 (stereo not drawn)	x	x	u	-2.0%	-17.5%	x

Assay outcomes: PubChem, National Center for Advancing Translational Sciences (NCATS)
